C diff growth – C. difficile growth inhibitors, primary screen, HTS. actives 0.25% (n = 86,000). growth activity, negative = inhibition, % at 16 µg/mL (by protocol). AID 1259249, 2017. Clostridium difficile clinical isolate growth, OD600, 24 h; hits give low values;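 active means mean growth activity at or below -80% and every replicate also at or below -80%; inconclusive means mean at or below -80% but some replicate above -80%; inactive means mean growth activity above -80%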;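 further: 0% = DMSO wells and -100% = levofloxacin 16 µg/mL wells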
Pf Dd2 growth – P. falciparum Dd2 growth inhibitors, primary screen, SYBR Green fluorescence, single dose replicates | actives 2.3% (n = 94,000) | 72 h; hits give low values | activity change, % at 10 µM; in the data active means activity change below about -80%; inconclusive means no clear call, values can overlap the other calls
T cruzi growth-1 – T. cruzi intracellular proliferation inhibitors, primary screen, cell-based, beta-gal Tulahuen parasites, NIH3T3 host, luminescence; T. cruzi beta-gal in NIH3T3, GalScreen luminescence, 90 h; inhibition, % at 8.34 µM; actives 5.9% (n = 77,000); AID 624255, 2012;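 active means mean inhibition above about 93%, with at least 55% of replicates each passing it, limit read from the data, passing the limit was not always enough; inconclusive means only one of those two conditions holds; inactive means neither condition holds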
T cruzi growth-2 – T. cruzi intracellular proliferation inhibitors, confirmation, cell-based, NIH3T3 host, beta-gal parasite, luminescence, cherry-pick; shares compounds with T cruzi growth-1; T. cruzi beta-gal in NIH3T3, GalScreen luminescence, 90 h; inhibition, % at 8.35 µM; actives 72% (n = 5,600); AID 651739, 2012;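 active means mean replicate inhibition above about 95% and at least 55% of replicates individually reaching it, limit read from the data; inconclusive means only one of the two criteria is met; inactive means neither criterion is met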
T cruzi growth-3 – inhibitors of intracellular T. cruzi replication, confirmation, NIH3T3 host cells, beta-gal parasites, cherry-pick, set 2 | shares compounds with T cruzi growth-1 | T. cruzi beta-gal in NIH3T3, GalScreen luminescence, 90 h | inhibition, % at 2.09 µM | actives 21% (n = 5,600) | AID 651740, 2012;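 active means mean inhibition above about 95%, with at least 55% of replicates also reaching it, limit read from the data; inconclusive means meets just one of the two conditions; inactive means meets neither condition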;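 further: plate controls were neutral control median for no effect and positive control median for full effect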
3T3 cytotox – cytotoxicity in mouse NIH/3T3 fibroblasts, confirmation, cytotoxicity control for T. cruzi proliferation inhibitor project, cell-based, cherry-pick, single point. shares compounds with T cruzi growth-1. NIH/3T3 viability, CellTiter-Glo ATP luminescence, 90 h. cytotoxicity (signal decrease), % at 8.35 µM. actives 14% (n = 5,600). AID 651742, 2012;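 active means mean signal decrease across replicates above about 35% based on untreated-well scatter, with enough replicates individually passing, limit read from the data; inconclusive means no rule stated though some were filed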;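 further: 0% = median of neutral control wells and 100% = median of positive control wells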
3T3 cytotox 2 – NIH/3T3 fibroblast cytotoxicity, confirmation, cytotoxicity control, cell-based, cherry-pick, single point, set 2. shares compounds with T cruzi growth-1. NIH/3T3 viability, CellTiter-Glo ATP luminescence, 90 h. inhibition, % at 24.9 µM. actives 56% (n = 5,600). AID 651744, 2012;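 active means mean loss of cell viability signal at or above a set limit, and enough replicates individually reaching it; inconclusive means meets only the mean limit or only the replicate share; inactive means meets neither condition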;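 further: 0% = median of neutral control wells and 100% = median of positive control wells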
* marks the source's active call; other numbers are inactive results; ? = inconclusive; / = not tested or not shown. In the library only some 6.8% were active in any assay of this set; here they are far more common.

SMILES | C diff growth | Pf Dd2 growth | T cruzi growth-1 | T cruzi growth-2 | T cruzi growth-3 | 3T3 cytotox | 3T3 cytotox 2
Cc1noc(C)c1NC(=O)Nc1ccc2c(c1)C(=O)N([C@H](C)CO)C[C@H](C)[C@@H](CN(C)S(=O)(=O)c1cn(C)cn1)OCCCC[C@H](C)O2 | -13.6 | 59.3 | 52.5 | / | / | / | /
COc1ccc(NC(=O)N(C)C[C@@H]2OCCCC[C@H](C)Oc3ccc(NC(=O)CCC(F)(F)F)cc3C(=O)N([C@@H](C)CO)C[C@@H]2C)cc1 | -4.9 | -53.2 | 42.9 | / | / | / | /
O=C(C[C@H]1C[C@@H]2c3cc(NC(=O)c4cccnc4)ccc3O[C@@H]2[C@H](CO)O1)NCc1cccnc1 | / | 11.2 | 97.8* | 15.2 | -20.5 | 6.3 | 7.2
CCC(=O)N1CCCCN2[C@@H](CO)[C@H](c3ccc(C#CCOC)cc3)[C@@H]2C1 | -1.1 | 2.1 | 82.4 | / | / | / | /
O=C(C[C@H]1CC[C@@H](NC(=O)c2ccccn2)[C@@H](CO)O1)NCc1cccc(F)c1 | -0.3 | 5.6 | 43.6 | / | / | / | /
CCCNC(=O)N(C)C[C@@H]1Oc2ncc(-c3ccc(F)cc3)cc2C(=O)N([C@@H](C)CO)C[C@@H]1C | -0.2 | 23.8 | / | / | / | / | /
COc1ccc(-c2ccc([C@H]3[C@@H](CO)N4CCCCN(C(=O)NC(C)C)C[C@@H]34)cc2)cc1 | -5.2 | 18.4 | 81.3 | / | / | / | /
CCC(=O)N1CCCCN2[C@H](C1)[C@@H](c1ccc(C#Cc3ccccc3F)cc1)[C@@H]2CO | -5.7 | -8.5 | 99.6* | 99.9* | 61.3 | 50.2* | 104.6*
C[C@@H]1CN([C@@H](C)CO)C(=O)c2cc(NC(=O)C3CCCCC3)ccc2O[C@@H](C)CCCCO[C@@H]1CN(C)Cc1ccc(C(F)(F)F)cc1 | 5.7 | -13.0 | ? | 104.4* | 105.4* | 1.8 | 6.6
CCCC#Cc1ccc2c(c1)O[C@@H](CN(C)C(=O)CC1CC1)[C@H](C)CN([C@@H](C)CO)S2(=O)=O | -7.3 | -52.6 | ? | 106.1* | 56.0 | 9.7 | 49.3*
CO[C@@H]1CN(C)C(=O)c2ccc(NC(=O)c3ccccc3)cc2OC[C@@H](C)N(C(=O)C2CC2)C[C@H]1C | -3.8 | -2.0 | / | / | / | / | /
Cc1ccc(S(=O)(=O)NCC[C@H]2CC[C@@H](NC(=O)CCN3CCCCC3)[C@H](CO)O2)cc1 | 0.1 | -25.8 | -48.5 | / | / | / | /
C[C@@H]1CN([C@@H](C)CO)C(=O)Cc2cc(NC(=O)Nc3ccc(C(F)(F)F)cc3)ccc2O[C@@H]1CN(C)C(=O)NC1CCCCC1 | -1.3 | -58.5 | 2.6 | / | / | / | /
C[C@@H]1CN([C@H](C)CO)C(=O)c2cc(NC(=O)Cc3ccccc3)ccc2O[C@H]1CN(C)Cc1ccc(Oc2ccccc2)cc1 | / | 63.6 | 14.8 | / | / | / | /
C[C@H](CO)N1C[C@H](C)[C@H](CN(C)Cc2ccc3c(c2)OCO3)Oc2ccc(NC(=O)CCCCCC(=O)Nc3ccccc3N)cc2CC1=O | 0.0 | -18.3 | 60.0 | / | / | / | /
O=C(Cc1ccccc1)N1CC[C@@H]2[C@H]1c1cc(-c3ccc(F)cc3)ccc1N[C@@H]2CO | 60.6 | 19.7 | 34.4 | / | / | / | /
COc1ccccc1C#Cc1cnc2c(c1)C(=O)N([C@@H](C)CO)C[C@H](C)[C@H](CN(C)C(=O)CC1CC1)O2 | -1.9 | -45.6 | 32.9 | / | / | / | /
C[C@@H]1CN([C@@H](C)CO)C(=O)c2cc(NS(=O)(=O)c3ccc(Cl)cc3)ccc2O[C@@H](C)CCCCO[C@H]1CN(C)Cc1ccncc1 | -7.4 | -7.0 | ? | 101.8* | 37.6 | -11.5 | 16.3
